Laboratory results as given in article PMC5540273 (PLoS ONE, 2017).

How the values were obtained:
Details in all cases: concentration: 1 μM, replicates: in singlicate; n = 1
MAP4K2 = test system: MAP4K2
MAP4K3 = test system: MAP4K3
MAP4K4 = test system: MAP4K4
MAP4K5 = test system: MAP4K5
MAPKAPK2 = test system: MAPKAPK2
MAPKAPK5 = test system: MAPKAPK5
MARK1 = test system: MARK1
MARK2 = test system: MARK2
MARK3 = test system: MARK3
MARK4 = test system: MARK4
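Note: KINOMEscan kinase panel screen.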

SMILES | %Inh (MAP4K2) [%] | %Inh (MAP4K3) [%] | %Inh (MAP4K4) [%] | %Inh (MAP4K5) [%] | %Inh (MAPKAPK2) [%] | %Inh (MAPKAPK5) [%] | %Inh (MARK1) [%] | %Inh (MARK2) [%] | %Inh (MARK3) [%] | %Inh (MARK4) [%]
CS(=O)(=O)CCNCc1nc(-c2ccc3ncnc(Nc4ccc(OCc5ccccc5)c(Cl)c4)c3c2)cs1.Cl [GW582764] | 0 | 0 | 10 | 8 | 21 | 0 | 0 | 0 | 0 | 0
Cc1ccc(NC(=O)Nc2ccc(Cl)c(C(F)(F)F)c2)cc1-c1ccc(C(=O)Nc2ccncc2)cc1 [GSK1398470] | 0 | 8 | 29 | 12 | 7 | 0 | 0 | 13 | 8 | 0
Nc1cccc(-c2ccc3c(N)n[nH]c3c2)n1 [GSK2192730] | 59 | 0 | 0 | 0 | 0 | 0 | 0 | 10 | 0 | 0
O=C(Nc1n[nH]c2nc(-c3cccs3)c(Br)cc12)C1CC1 [SB-735297] | 0 | 0 | 0 | 0 | 0 | 10 | 1 | 0 | 20 | 6
